Test results taken from the supplement of paper PMC12282887.
± gives the standard deviation of the averaged measurements.

Experiments:
Experiment in all cases: promoter activity interaction Z-score (Lux/OD deviation from empty-vector control); higher = stronger promoter induction by the compound
[1] = tested on: E. coli BW25113 ompFp lux reporter
Summary of the method: (§1)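 Wild-type E. coli BW25113 and three single-gene deletion strains, each carrying a low-copy luxCDABE promoter reporter, were grown at 37°C in 40 µl LB Lennox per well of a 384-well plate. Every compound was applied at four 1:2 dilutions in biological duplicates, and OD600 and luminescence were read every 30 min for 12 h. Integration covered 0–8 h for wild type and 1–9 h for deletion strains, and wells under 10% of the median growth value were removed. Scores are Z-transformed residuals of growth-normalised luminescence fitted against a control.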

[2] = tested on: E. coli BW25113 robp lux reporter
Summary of the method: as §1

[3] = tested on: E. coli BW25113 soxSp lux reporter
Summary of the method: as §1

[4] = tested on: E. coli BW25113 tolCp lux reporter
Summary of the method: as §1

[5] = 1 µg/ml, genetic background: wild type
[6] = 1 µg/ml, genetic background: ΔmarA
[7] = 1 µg/ml, genetic background: Δrob
[8] = 1 µg/ml, genetic background: ΔsoxS
[9] = 2 µg/ml, genetic background: wild type
[10] = 2 µg/ml, genetic background: ΔmarA
[11] = 2 µg/ml, genetic background: Δrob
[12] = 2 µg/ml, genetic background: ΔsoxS
[13] = 0.25 µg/ml, genetic background: wild type
[14] = 0.25 µg/ml, genetic background: ΔmarA
[15] = 0.25 µg/ml, genetic background: Δrob
[16] = 0.25 µg/ml, genetic background: ΔsoxS
[17] = 0.5 µg/ml, genetic background: wild type
[18] = 0.5 µg/ml, genetic background: ΔmarA
[19] = 0.5 µg/ml, genetic background: Δrob
[20] = 0.5 µg/ml, genetic background: ΔsoxS

## C/C(=C\C(=O)OCCCCCCCCC(=O)O)C[C@@H]1OC[C@H](C[C@@H]2O[C@H]2[C@@H](C)[C@H](C)O)[C@@H](O)[C@H]1O [Pseudomonic acid]
[1]; [5]
  promoter activity interaction Z-score: 0.248 ± 0.034
[1]; [6]
  promoter activity interaction Z-score: 0.569 ± 0.62
[1]; [7]
  promoter activity interaction Z-score: -0.0747 ± 0.3
[1]; [8]
  promoter activity interaction Z-score: 0.938 ± 0.33
[1]; [9]
  promoter activity interaction Z-score: 1.46 ± 0.058
[1]; [10]
  promoter activity interaction Z-score: 1.34 ± 1.3
[1]; [11]
  promoter activity interaction Z-score: 1.51 ± 0.36
[1]; [12]
  promoter activity interaction Z-score: 1.34 ± 0.34
[2]; [13]
  promoter activity interaction Z-score: 0.653 ± 0.041
[2]; [14]
  promoter activity interaction Z-score: 0.421 ± 0.4
[2]; [15]
  promoter activity interaction Z-score: 0.357 ± 0.37
[2]; [16]
  promoter activity interaction Z-score: 0.316 ± 0.48
[2]; [17]
  promoter activity interaction Z-score: 0.392 ± 0.59
[2]; [18]
  promoter activity interaction Z-score: 0.85 ± 0.05
[2]; [19]
  promoter activity interaction Z-score: 0.39 ± 0.34
[2]; [20]
  promoter activity interaction Z-score: 0.257 ± 0.2
[2]; [5]
  promoter activity interaction Z-score: 0.263 ± 0.2
[2]; [6]
  promoter activity interaction Z-score: 0.154 ± 0.026
[2]; [7]
  promoter activity interaction Z-score: 0.375 ± 0.08
[2]; [8]
  promoter activity interaction Z-score: 0.843 ± 0.45
[2]; [9]
  promoter activity interaction Z-score: -0.842 ± 0.42
[2]; [10]
  promoter activity interaction Z-score: -1.15 ± 0.4
[2]; [11]
  promoter activity interaction Z-score: -1.28 ± 0.23
[2]; [12]
  promoter activity interaction Z-score: -1.41 ± 0.72
[3]; [13]
  promoter activity interaction Z-score: -0.0625 ± 0.032
[3]; [14]
  promoter activity interaction Z-score: -0.0981 ± 0.09
[3]; [15]
  promoter activity interaction Z-score: 0.0456 ± 0.03
[3]; [16]
  promoter activity interaction Z-score: -0.226 ± 0.46
[3]; [17]
  promoter activity interaction Z-score: -0.257 ± 0.034
[3]; [18]
  promoter activity interaction Z-score: -0.0627 ± 0.0052
[3]; [19]
  promoter activity interaction Z-score: -0.182 ± 0.0097
[3]; [20]
  promoter activity interaction Z-score: -0.102 ± 0.24
[3]; [5]
  promoter activity interaction Z-score: -0.14 ± 0.14
[3]; [6]
  promoter activity interaction Z-score: -0.143 ± 0.15
[3]; [7]
  promoter activity interaction Z-score: -0.259 ± 0.033
[3]; [8]
  promoter activity interaction Z-score: 0.137 ± 0.11
[3]; [9]
  promoter activity interaction Z-score: 0.249 ± 0.064
[3]; [10]
  promoter activity interaction Z-score: 0.277 ± 0.25
[3]; [11]
  promoter activity interaction Z-score: 0.0902 ± 0.012
[3]; [12]
  promoter activity interaction Z-score: 0.748 ± 0.0089
[4]; [13]
  promoter activity interaction Z-score: -0.891 ± 0.62
[4]; [14]
  promoter activity interaction Z-score: -0.0344 ± 0.2
[4]; [15]
  promoter activity interaction Z-score: -0.281 ± 0.4
[4]; [16]
  promoter activity interaction Z-score: -1.37 ± 0.18
[4]; [17]
  promoter activity interaction Z-score: -0.126 ± 0.82
[4]; [18]
  promoter activity interaction Z-score: 0.395 ± 0.35
[4]; [19]
  promoter activity interaction Z-score: -0.919 ± 0.45
[4]; [20]
  promoter activity interaction Z-score: -0.306 ± 0.13
[4]; [5]
  promoter activity interaction Z-score: -0.0576 ± 0.9
[4]; [6]
  promoter activity interaction Z-score: 0.349 ± 1.1
[4]; [7]
  promoter activity interaction Z-score: -0.441 ± 0.81
[4]; [8]
  promoter activity interaction Z-score: 0.0561 ± 0.82
[4]; [9]
  promoter activity interaction Z-score: 0.277 ± 0.14
[4]; [10]
  promoter activity interaction Z-score: -0.606 ± 0.55
[4]; [11]
  promoter activity interaction Z-score: 0.432 ± 0.075
[4]; [12]
  promoter activity interaction Z-score: -1.08 ± 0.07
